Screening data: PubChem, several laboratories
EP2 modulator = EP2 receptor modulators, cAMP readout, primary screen, cell-based, HTRF cAMP, PGE2 stimulation. Prostaglandin E2 receptor EP2 subtype (Homo sapiens), P43116. EP2-expressing cells, cAMP HTRF FRET, PGE2 co-stimulation. induction, % at 25 µM. hit rate 0.83% among 260,000;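 active = compounds whose cAMP rise, as percent of the full-agonist control response, exceeds 60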;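 also: rat C6 glioma line stably carrying human EP2 under a CMV promoter; the protocol text gives 20 µM as final concentration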
Target sequence (P43116 whole entry, looked up): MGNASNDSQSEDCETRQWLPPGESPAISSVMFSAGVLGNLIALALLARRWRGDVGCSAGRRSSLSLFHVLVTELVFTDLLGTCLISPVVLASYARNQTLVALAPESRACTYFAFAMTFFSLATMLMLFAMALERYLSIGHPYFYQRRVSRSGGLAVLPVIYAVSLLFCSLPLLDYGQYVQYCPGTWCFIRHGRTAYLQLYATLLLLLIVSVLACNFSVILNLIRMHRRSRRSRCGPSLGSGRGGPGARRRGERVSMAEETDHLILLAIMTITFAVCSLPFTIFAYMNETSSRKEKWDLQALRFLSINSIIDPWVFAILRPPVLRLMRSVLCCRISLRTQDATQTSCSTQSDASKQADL
S1P4 agonist = S1P4 receptor agonists, primary screen, cell-based; Sphingosine 1-phosphate receptor 4 (Homo sapiens), O95977; S1P4-expressing cell line, agonist reporter assay; activation, % at 4.98 µM; hit rate 0.35% among 220,000; AID 1509, 2009; in the data active = activation above about 11%
PGE2 EP2 inh = human EP2 receptor antagonists, primary screen, TR-FRET cAMP, C6 glioma cells; C6 glioma cells expressing human EP2; cells stimulated with saturating PGE2; hit rate 0.52% among 260,000; Prostaglandin E2 receptor EP2 subtype (Homo sapiens), P43116; inhibition, % at 25 µM;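 active = percent inhibition above 40 after rounding to a whole number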;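 also: rat C6 glioma host cells with rolipram phosphodiesterase inhibitor present; the protocol text gives 20 µM as final concentration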
S1P4 antagonist = S1P4 receptor antagonists, primary screen, cell-based; Sphingosine 1-phosphate receptor 4 (Homo sapiens), O95977; S1P4-expressing cells, antagonist mode, reporter read-out; inhibition, % at 4.98 µM; hit rate 0.26% among 220,000; AID 1510, 2009; in the data active = inhibition above about 29%
S1P3 antag = S1P3 receptor antagonists, primary screen, cell-based; Sphingosine 1-phosphate receptor 3 (Homo sapiens), Q99500; CHO S1P3 NFAT-BLA reporter, FRET fluorescence, antagonist mode; inhibition, % at 4.98 µM; hit rate 0.27% among 170,000; AID 485, 2006;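 active = inhibition above the plate cutoff, the mean inhibition of test wells on that plate plus 3 SD, cut at about 28% in these data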;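 also: cells challenged with S1P at its EC80 of 0.8 µM; blue over green emission ratio from cleaved BLA substrate after 4 h stimulation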
INS promoter inh = inhibitors of insulin promoter-driven GFP, primary screen, imaging, TRM-6 cells (human fetal islet line), eGFP reporter, cell count; reporter expression induced with tamoxifen; inhibition, % at 2 µM; hit rate 0.9% among 130,000;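 active = inhibition above the mean plus 3 SD, with well images judged a real hit on visual review, cut at about 60% in these data, passing the limit was not always enough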
S1P4 ag conf = S1P4 receptor agonists, retest, confirmation, cell-based, high throughput. shares compounds with S1P4 agonist. S1P4 agonist cell-based reporter assay. activation, % at 4.98 µM. hit rate 7% among 740. AID 1523, 2009; in the data active = activation above about 12%
S1P1 ag = S1P1 receptor agonists, human, counter-screen for S1P4 agonist project, cell-based; shares compounds with S1P4 agonist; S1P1 agonist cell-based assay, activation; activation, % at 4.98 µM; hit rate 4% among 740; AID 1563, 2009; in the data active = activation above about 21%
A number is an active result; i = inactive; nt = no result shown. An excerpt weighted towards active compounds, which were near 2.4% of everything screened.

SMILES	EP2 modulator	S1P4 agonist	PGE2 EP2 inh	S1P4 antagonist	S1P3 antag	INS promoter inh	S1P4 ag conf	S1P1 ag
CCCNS(=O)(=O)c1cc(Cl)ccc1OC	i	17	i	i	i	nt	i	i
CCCCOc1ccccc1C1C(C(=O)OC)=CN(CC)C=C1C(=O)OC	i	12	nt	i	i	i	i	i
C#Cc1cccc(-n2nnc(C(C)=O)c2C)c1	i	68	i	i	i	nt	i	i
CCOc1ccc(Oc2c(/C=N/NC(=O)COc3ccccc3OC)c(C)nn2-c2ccccc2)cc1	i	22	i	i	i	i	i	i
Cc1cc(C)c2sc(NNC(=O)C3COc4ccccc4O3)nc2c1 (stereo unspecified)	i	20.9	i	i	i	i	i	i
Cc1nn(CC(=O)N(C)CCc2ccccn2)c(=O)c2cc3sccc3n12	i	nt	nt	nt	nt	nt	nt	nt
CCOc1ccccc1OCCCCCc1c(C)n[nH]c1C	i	11	i	i	i	nt	11	i
COC(=O)N/N=C/c1ccccc1OCc1ccccc1	i	i	i	i	i	i	nt	nt
COCCCn1c(=N)c(C(=O)NCC2CCCO2)cc2c(=O)n3ccccc3nc21 (stereo unspecified)	i	12	i	i	i	nt	i	i
O=C(COC(=O)CCSc1ccccc1)Nc1ccc(F)cc1Cl	i	31.0	i	i	i	i	i	i
COc1ccc(S(=O)(=O)N2c3ccccc3OCC2C)cc1 (stereo unspecified)	i	15	i	i	i	i	i	i
CCOC(=O)c1cc2c(=O)n3ccccc3nc2n(CCOC)c1=NC(=O)c1ccncc1	i	18	i	i	nt	i	i	i
CC(C)NC(=O)C1COc2ccccc2O1 (stereo unspecified)	i	63.9	i	i	i	nt	i	i
CCCCC(=O)NCCc1ccc(S(N)(=O)=O)cc1	i	i	i	i	i	i	nt	nt
COCCNC(=O)Cn1c(=O)n(CCCCCC(=O)Nc2ccccc2)c(=O)c2sccc21	i	21.1	i	i	i	i	i	i
CCCn1c(SCC(=O)Nc2cc(C)ccc2OC)nnc1-c1ccccn1	i	nt	i	nt	nt	nt	nt	nt
COc1ccc(S(=O)(=O)Nc2cccc(N(C)S(C)(=O)=O)c2)cc1Br	i	11	i	i	i	nt	i	i
C=CCNC(=O)[C@H]1C=CCN1S(=O)(=O)c1cccc2ccccc12	i	nt	i	nt	nt	nt	nt	nt
CCOC(=O)N=Nc1c(O)n(CC(=O)OC)c2ccccc12	i	i	i	i	i	nt	nt	nt
O=C(NCC(c1ccco1)N1CCN(c2ccccc2F)CC1)OCc1ccccc1 (stereo unspecified)	i	33	i	i	i	nt	i	i
COc1ccccc1Nc1nc(Cl)nc(Nc2ccccc2OC)n1	i	i	i	i	i	nt	nt	nt
CCOC(=O)C(NC(=O)CC)(Nc1ccccc1)C(F)(F)F (stereo unspecified)	i	i	i	i	i	i	nt	nt
Cn1c(=S)n(C)c2ccccc21	i	i	i	i	i	i	nt	nt
Cc1ccc(-n2c(SCC(=O)N3CC(=O)Nc4ccccc43)nc3ccccc3c2=O)cc1	i	26.7	i	i	i	nt	i	i
CCCCNC(=O)C1COc2ccccc2O1 (stereo unspecified)	i	i	i	i	i	nt	nt	nt
SMILES	EP2 modulator	S1P4 agonist	PGE2 EP2 inh	S1P4 antagonist	S1P3 antag	INS promoter inh	S1P4 ag conf	S1P1 ag
CN(C)CCCNS(=O)(=O)c1ccc(N2CCC(c3ccc(Cl)cc3)=N2)cc1	i	96.0	i	i	nt	i	58.6	153.3
CC(=O)Nc1ccc(C(=O)N/N=C/c2ccccc2OCc2ccccc2)cc1	i	19	i	i	i	nt	i	i
COc1ccc2[nH]c(=O)c(CN(Cc3cccs3)C(=S)NCc3ccco3)cc2c1	i	nt	i	nt	nt	nt	nt	nt
c1ccc2c(c1)N1CCCN=C1N2CCN1CCCCC1	i	18	i	i	i	i	i	i
CC(C)CC(=O)NS(=O)(=O)c1ccc(NS(C)(=O)=O)cc1	i	17	i	i	i	nt	i	i
Cc1ccc(NC(=O)c2ccc(OC(=O)CCN3C(=O)c4ccccc4C3=O)cc2)cc1	i	11	i	i	nt	i	i	i
NC(=S)c1cc2ccc(O)cc2oc1=O	i	67.0	nt	i	nt	i	16.5	i
COC(=O)[C@@H](NC(=O)CCc1nnc(-c2ccsc2)o1)C(C)C	i	i	i	i	i	i	nt	nt
CCOC(=O)C1CCN(C(=O)c2cccc(Cl)c2)CC1	i	i	i	i	i	i	nt	nt
Cc1ccc2nc3c(cc(C#N)c(=O)n3-c3nccs3)c(=O)n2c1	i	31	i	i	i	nt	15	24
COc1ccc(C2CC3(CC(C)(C)NC(=O)N3)Oc3c2ccc(O)c3C)cc1 (stereo unspecified)	i	nt	i	nt	nt	nt	nt	nt
CC(C)CC(=O)Nc1cc([N+](=O)[O-])ccc1Cl	i	i	i	i	nt	nt	nt	nt
CC(OC(=O)CCc1c[nH]c2ccccc12)C(=O)c1ccc(Cl)cc1 (stereo unspecified)	i	nt	i	nt	nt	nt	nt	nt
OC1(c2cccnc2)CCN(Cc2nnnn2Cc2ccccc2)CC1	i	53	i	i	i	i	i	i
C=CCn1c(SCc2c(C)noc2C)nc2cc(C(=O)O)ccc2c1=O	i	i	i	i	i	i	nt	nt
Clc1ccc2[nH]c3c(NCCCN4CCOCC4)ncnc3c2c1	i	i	i	i	nt	nt	nt	nt
Cn1c(-c2c(N)n(CCc3ccccc3)c3nc4ccccc4nc23)nc2ccccc21	i	i	i	i	nt	i	nt	nt
COc1cccc(NC(=O)CN(c2cccc(OC)c2)S(C)(=O)=O)c1	i	i	i	i	i	i	nt	nt
COc1ccc(CC(=O)N2C3CCC2CC(O)(c2ccco2)C3)cc1OC (stereo unspecified)	i	nt	nt	nt	nt	nt	nt	nt
CCc1nn(CC(=O)N2CC(C)CC(C)C2)c(=O)c2cc3oc(C)cc3n12 (stereo unspecified)	i	nt	i	nt	nt	nt	nt	nt
O=C(Nc1nnc(-c2cccnc2)s1)C1CCN(S(=O)(=O)c2ccc(Cl)cc2)CC1	i	nt	i	nt	nt	nt	nt	nt
O=C(COC(=O)CCSc1ccccc1)Nc1cc(F)ccc1F	i	i	i	i	i	nt	nt	nt
COc1ccccc1C1(O)CCN(CC(=O)Nc2nc(-c3ccccc3)cs2)CC1	i	21.4	i	i	i	nt	i	i
Cc1c(N/C(=N/S(=O)(=O)c2ccc(F)cc2)c2ccccc2)c(=O)n(-c2ccccc2)n1C	i	13.8	i	i	i	nt	i	i
Cc1ccc(S(=O)(=O)N(C)C)cc1NC(=O)COC(=O)c1n[nH]c(=O)c2ccccc12	i	25.2	i	i	i	nt	i	i
